# The list is not random: actives were taken first. Their share in the collection is about 17%.
# TGFb inhibitor – TGF-b pathway inhibition | HepG2 CAGA-GFP TGF-b/SMAD3 reporter, GFP fluorescence, 18 h; TGF-beta stimulated, 500 pg/mL final | Potency, µM (top dose mostly 46.1 µM), for the others: at the top dose activity, negative = inhibition, hits mostly inhibitors | actives 1.2% (n = 410,000) | AID 588855; note: % is set by controls: 0 for no effect and ±100 for the full control effect; nearly all actives have a fitted effect of over 65% in size
#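 Cell-based qHTS in HEPG2 carrying a CAGA-GFP Smad reporter; compounds added before 500 pg/mL final TGF-beta, 18 h incubation at 37 degrees C, GFP fluorescence quantified per cell by imaging cytometry.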
# DT40 TDP1 CPT – growth inhibition of DT40 Tdp1-/-;hTDP1 cells with camptothecin (screen for TDP1 inhibitors); chicken DT40 Tdp1-/-;hTDP1 cells + 20 nM CPT, ATP luminescence, 48 h; Potency, µM (series often up to 46.2 µM), for the others: at the highest dose activity change, negative = growth inhibition, actives largely listed as inhibitors; actives 12% (n = 420,000); AID 686979; note: % is set by controls: 0 for no effect and ±100 for the full control effect; nearly all actives have a fitted effect of over 55% in size
#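 Cell growth measured by CellTiter-Glo luminescence after a minimum 48 h, 37 C compound exposure with 20 nM CPT in Tdp1-knockout DT40 cells stably expressing hTDP1, seeded 400/well; qHTS titration format.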
# DT40 TDP1 no CPT – qHTS for Inhibitors of human tyrosyl-DNA phosphodiesterase 1 (TDP1): qHTS in cells in absence of CPT | DT40 Tdp1-/- hTDP1 cells, no CPT, ATP luminescence, 48 h | Potency, µM (doses to about 46.2 µM), inactives show at the top dose activity change, negative = growth inhibition, hits mostly inhibitors | actives 15% (n = 420,000) | AID 686978, 2013; note: % is set by controls: 0 for no effect and ±100 for the full control effect; nearly all actives have a fitted effect of over 55% in size
#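 No-CPT arm: Tdp1-/-;hTDP1 DT40 cells (400/well) plus compounds, incubated ≥48 hr at 37 °C. Readout CellTiter-Glo luminescence.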
# ATXN2 expr inh – ATXN2 expression inhibition | HEK-293 ATXN2-luciferase reporter, luminescence, 24 h | Potency, µM (series often up to 57 µM), inactives show at the highest dose activity change, negative = inhibition, actives largely listed as inhibitors | actives 0.72% (n = 360,000) | AID 1745845; note: % is set by controls: 0 for no effect and ±100 for the full control effect; nearly all actives have a fitted effect of over 55% in size
#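 qHTS (up to 57 uM final) was run with 24 h compound exposure of reporter cells at 37 °C. Each well was multiplexed: SteadyGlo luminescence measured ATXN2-luciferase expression after a fluorogenic Gly-Phe-AFC viability readout (25 uM final).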
# HepG2 viability – counter-screen for TGF-b inhibitors: cytotoxicity in HepG2 cells; HepG2 CAGA-GFP viability, ATP luminescence, 18 h; Potency, µM (titrated, usually from 46.1 µM), without a hit: at the highest dose activity change, negative = cytotoxicity, usual class: cytotoxic; actives 0.76% (n = 410,000); AID 588856
#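 CellTiter-Glo luminescence gave cytotoxicity after 18 hours at 37 degrees C. The cells were HepG2 CAGA-GFP in 1% FBS DMEM, stimulated with 500 pg/mL TGF-beta after compound addition. %Activity was normalised to no-cell wells (complete cell-killing) and DMSO (no toxicity), and curves were fitted and classified.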
# S2 tox – reduces viability in counter-screen for ATXN expression inhibitors. S2 cells (HEK-293 line with an ATXN2-luciferase reporter) viability, CellTiter-Fluor protease fluorescence, 24 h. Potency, µM (series often up to 56.7 µM), usual class: cytotoxic. actives 0.49% (n = 400,000); note: nearly all actives have a fitted effect of over 40% in size
# * marks the source's active call; other numbers are inactive results; i = inactive; ? = inconclusive; . = no result given. Calls come from the whole dose curve; as a rule, active = well fitted curve in the direction sought with a large enough effect; inconclusive = small, poorly fitted or top-dose-only effect, or another doubt; inactive = no such curve, though single readings can be large; an effect the other way counts as inactive or inconclusive. Potency is the fitted concentration of half-maximal effect.
SMILES,TGFb inhibitor,DT40 TDP1 CPT,DT40 TDP1 no CPT,ATXN2 expr inh,HepG2 viability,S2 tox
COc1ccccc1OP(=O)(Nc1ccc(Br)cc1)Oc1ccccc1OC,16µM*,?,?,-22%,-79%,i
c1ccc(N2CCC3(CCNCC3)CC2)cc1,.,-102%,18µM*,.,.,.
COc1ccc(-c2nn(CCC#N)cc2C(=O)Nc2cccc([N+](=O)[O-])c2)cc1OC,5%,6%,12%,-14%,-1%,i
COc1ccc(OC)c(CC(=O)N(C)C2CCCN(Cc3ccccc3F)C2)c1 (configuration not stated),-25%,4%,9%,-10%,-2%,i
COc1cccc(-c2nc3c(C#N)c[nH]n3c2NC2CCCCC2)c1OC,-22%,?,21µM*,-19%,-6%,?
Cc1ccc(C)c(N2CCN(C(=O)C3CCCN(S(=O)(=O)c4cccc5nsnc45)C3)CC2)c1 (configuration not stated),?,5.8µM*,7.3µM*,0%,-18%,i
COc1ccc(C(=O)C2CCCN(Cc3cccc(C)n3)C2)c(OC)c1 (configuration not stated),-8%,?,21µM*,-22%,-14%,i
CCN1CCCC(OC(=O)C(c2ccccc2)c2ccccc2)C1 (configuration not stated),1%,?,?,-11%,-29%,i
C[C@H](NC(=O)N1C[C@H]2C[C@@H](C1)c1cccc(=O)n1C2)C(=O)Nc1ccccc1F,4%,1%,-2%,-4%,4%,i
CC1(C)CCCN1CCC(C(N)=O)(c1ccccc1)c1ccccc1,18%,-8%,-10%,-11%,-18%,i
CC(C)NC(=O)NC1C2CC3CC(C2)CC1C3 (configuration not stated),-4%,-23%,?,0%,6%,i
CCOc1ccccc1NC(=O)c1ccccc1N(C)S(=O)(=O)c1ccc(C)cc1,-3%,?,?,-16%,-15%,i
CCCN(CCC)C(=O)Cc1c(-c2ccc(Cl)cc2)nc2ccc(Cl)cn12,.,-8%,?,-1%,.,?
CC(O)C1C=CC=CC(=O)OC2CC3OC4C5OC5(C)C(O)CC4(COC(=O)C(O)C(C)CCO1)C2(C)C31CO1 (configuration not stated),0.45µM*,0.13µM*,0.15µM*,?,4%,?
ClCCOCOCCCl,17%,4%,-9%,4%,3%,i
COC(=O)C1=C(c2ccc(-c3ccccc3)c(F)c2)C[C@@H]2CC[C@H]1N2C(=O)N1CCC(O)CC1,-69%,15µM*,9.2µM*,?,-23%,?
CC(C)(C)c1ccc(CSc2cnn(C(C)(C)C)c(=O)c2Cl)cc1,-22%,0.16µM*,0.033µM*,.,-14%,i
O=C1CC2OCC=C3CN4CC[C@]56c7ccccc7N1[C@H]5[C@H]2C3C[C@H]46 (some centres not stated),.,.,-8%,.,.,.
COc1ccc(S(=O)(=O)Nc2cc([N+](=O)[O-])ccc2OC)cc1,-25%,?,21µM*,-31%,3%,?
[Hg+][c]1ccccc1,0.32µM*,0.089µM*,0.1µM*,.,0.56µM*,.
CN1C2c3ccccc3C3C4c5ccccc5C(C31)C(C2[N+](=O)[O-])N4C (configuration not stated),-20%,-8%,?,.,-3%,i
NC(CO)Cc1ccccc1 (configuration not stated),.,-7%,-21%,.,.,.
COC(=O)COc1ccc(Cl)cc1Cl,.,5%,12%,.,.,.
